The other results are listed elsewhere or left out. Active and inactive are the calls of the source.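 How the source made its calls, unless noted: active means mean inhibition above about 50% in the one-dose retest (limit read from the data); inactive means the rest.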
Assays:
[1] = target: Sentrin-specific protease 8 (Homo sapiens) (UniProt Q96LD8); assay: human SENP8 peptidase blockers, hit retest – biochemical, luminescence, single concentration, confirmation (AID 488912;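 active means mean inhibition across replicates above about 50%, limit read from the data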); conditions: Recombinant SENP8, Z-RLRGG-aminoluciferin luminescence, 60 min; at 12.5 µM; stronger effect = higher value
[2] = target: Sentrin-specific protease 6 (Homo sapiens) (UniProt Q9GZR1); assay: inhibition of human SENP6 catalytic domain – biochemical, luminescence, single concentration, confirmation (AID 488915); conditions: recombinant SENP6, Z-RLRGG-aminoluciferin luminescence; at 12.5 µM; stronger effect = higher value
[3] = target: Sentrin-specific protease 7 (Homo sapiens) (UniProt Q9BQF6); assay: human SENP7 peptidase blockers, hit retest – biochemical, luminescence, single concentration, confirmation (AID 488917); conditions: recombinant SENP7, Z-RLRGG-aminoluciferin luminescence, 40 min; at 12.5 µM; stronger effect = higher value
Caspase-3 (Homo sapiens) = Caspase-3 (Homo sapiens) (UniProt P42574); assay: human caspase-3 activity blockade, out-of-family – biochemical, single concentration, selectivity assay for SENP inhibitor project, confirmation (AID 488918;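 active means mean inhibition above about 50%, limit read from the data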;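 further: plate controls were enzyme with DMSO for no effect and wells without caspase-3 for full effect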); conditions: purified caspase-3, Z-DEVD-aminoluciferin luminescence, 60 min; at 12.5 µM; stronger effect = higher value
[4] = Ultra-Glo luciferase signal interference – biochemical, single concentration, SENP8 reaction pre-completed, artefact control for SENP inhibitor project, confirmation (AID 488919;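 active means mean inhibition above about 50% when retested at one dose, limit read from the data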;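 further: plate controls were DMSO wells with completed reaction for no effect and substrate without enzyme for full effect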); conditions: Pre-incubated SENP8/Z-RLRGG-aminoluciferin, luciferase luminescence interference; at 12.5 µM; stronger effect = higher value
[5] = apoptosome-driven caspase-3 activation blockers – biochemical, fluorescence, DEVD-Rh110, 20 µM, confirmation (AID 504614;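 active means mean inhibition of at least 40% at 20 µM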;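 further: plate controls were DMSO wells for no effect and DEVD-CHO caspase inhibitor control wells for full effect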); conditions: reconstituted apoptosome, caspase-3 DEVD-Rh110 fluorescence; at 20 µM; stronger effect = higher value
[6] = detection-step artefacts after completed caspase reaction – biochemical, fluorescence, Rh110, 20 µM, artefact control for Apaf-1 inhibitor project, confirmation (AID 504615;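 active means signal rise of 40% or more at 20 µM, treated as a fluorescence artifact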); conditions: quenched caspase reaction, at 20 µM, stronger effect = higher value
[7] = target: Tumor necrosis factor receptor superfamily member 10B (Homo sapiens) (UniProt O14763); assay: viability loss of caspase-8 NB7 cells with TRAIL – with/without TRAIL, luminescence panel, confirmation (AID 651596; in the data active means activity above about 50%); conditions: NB7 neuroblastoma + caspase-8, TRAIL sensitization, NB7 Caspase-8, with TRAIL, mean of runs, at 10 µM, stronger effect = higher value
[8] = as above; conditions: NB7 neuroblastoma + caspase-8, without TRAIL, NB7 Caspase-8, without TRAIL, mean of runs, at 10 µM
[9] = target: Protein Mdm4 (Homo sapiens) + E3 ubiquitin-protein ligase Mdm2 (Homo sapiens) (UniProt O15151+Q00987); assay: human Mdm2/MdmX binding disruption – cell-based, luminescence, single concentration, set 2, confirmation (AID 504601;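 active means mean inhibition of the luminescence signal across two replicates at or above 26 percent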); conditions: SaOS-2 split-luciferase Mdm2/MdmX complementation, at 8 µM, stronger effect = higher value
[10] = target: COP9 signalosome complex subunit 5 (Homo sapiens) (UniProt Q92905); assay: blockers of CSN-driven cullin deneddylation – biochemical, fluorescence polarization, single concentration, SCF-Nedd8OG substrate, confirmation (AID 720654; in the data active means inhibition above about 50%;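 further: 0% = DMSO with enzyme and 100% = no enzyme wells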); conditions: Csn5 deneddylation of SCF-Nedd8OG, 90 min, at 16.6 µM, stronger effect = higher value
[11] = target: 72 kDa type IV collagenase (Homo sapiens) (UniProt P08253); assay: human MMP-2 inhibitors, single-point check – biochemical, fluorescence, single concentration, counter-screen for CSN deneddylation inhibitor project, confirmation (AID 720655;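 active means corrected plate-normalized z-score of 5 or more, or -5 or less, or inhibition of 15% or more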;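 further: plate controls were DMSO wells with enzyme for no effect and buffer wells lacking MMP-2 for full effect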); conditions: recombinant MMP-2, FRET substrate fluorescence, 60 min; at 16.6 µM
Prothrombin (Bos taurus) = Prothrombin (Bos taurus) (UniProt P00735); assay: thrombin cleavage blockers, FP readout – biochemical, fluorescence polarization, single concentration, counter-screen for CSN deneddylation inhibitor project, confirmation (AID 720656;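 active means inhibition at or above a set limit, with a fluorescence interference ratio between 0.5 and a set maximum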); conditions: bovine thrombin cleavage of Ub4-pepOG, at 16.6 µM, stronger effect = higher value
[12] = inhibition of PEG-3 promoter luciferase signal – cell-based, HeLa, luciferase reporter, single concentration, confirmation (AID 602417;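 active means at 20 µM dose, 40% or more inhibition averaged across four replicates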); conditions: HeLa PEG-Prom luciferase reporter, luminescence, overnight; at 20 µM; stronger effect = higher value
PEG-3 [13] = target: PEG-3 (UniProt Q6IN02); assay: inhibition of PEG-3 promoter-driven reporter – cell-based, HeLa, luciferase, CREF/GAPDH counter-screen panel, dose response (AID 624167); conditions: CREF/GAPDH counter-screens; HeLa PEG-Prom luciferase reporter, overnight, run 1, dose range 1, at 100 µM (top of the series) unless noted
PEG-3 [14] = target: PEG-3 (UniProt Q6IN02); assay: as above; conditions: CREF/GAPDH counter-screens; HeLa PEG-Prom luciferase reporter, overnight, run 2, dose range 1, at 100 µM (top of the series) unless noted
Rat fibroblasts (CREF) [15] = assay: as above; conditions: CREF/GAPDH counter-screens; run 1, dose range 1, at 100 µM (top of the series)
Rat fibroblasts (CREF) [16] = assay: as above; conditions: CREF/GAPDH counter-screens; run 2, dose range 1, at 100 µM (top of the series)
[17] = fluorescence interference of Apaf-1 inhibitor hits, dose response, artefact control for Apaf-1 inhibitor project (AID 588538; call rule not given here); conditions: fluorescence interference counterscreen, Apaf-1 assay format

Sequence of Sentrin-specific protease 6 (Homo sapiens) (Q9GZR1 628-1112 limits assumed): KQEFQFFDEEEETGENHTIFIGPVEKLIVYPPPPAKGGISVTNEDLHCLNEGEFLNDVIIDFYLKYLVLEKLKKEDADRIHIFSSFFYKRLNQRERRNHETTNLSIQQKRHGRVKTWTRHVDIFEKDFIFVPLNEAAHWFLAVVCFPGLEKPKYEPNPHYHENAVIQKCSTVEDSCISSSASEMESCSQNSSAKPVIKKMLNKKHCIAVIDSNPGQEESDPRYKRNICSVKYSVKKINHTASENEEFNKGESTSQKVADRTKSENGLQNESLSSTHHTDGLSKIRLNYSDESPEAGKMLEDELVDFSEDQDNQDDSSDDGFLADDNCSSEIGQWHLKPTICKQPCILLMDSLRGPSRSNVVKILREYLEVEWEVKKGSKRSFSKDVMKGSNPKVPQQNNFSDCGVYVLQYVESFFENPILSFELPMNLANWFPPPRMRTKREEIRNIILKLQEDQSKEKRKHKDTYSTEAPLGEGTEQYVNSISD
Sequence of Sentrin-specific protease 7 (Homo sapiens) (Q9BQF6 706-1050 limits assumed): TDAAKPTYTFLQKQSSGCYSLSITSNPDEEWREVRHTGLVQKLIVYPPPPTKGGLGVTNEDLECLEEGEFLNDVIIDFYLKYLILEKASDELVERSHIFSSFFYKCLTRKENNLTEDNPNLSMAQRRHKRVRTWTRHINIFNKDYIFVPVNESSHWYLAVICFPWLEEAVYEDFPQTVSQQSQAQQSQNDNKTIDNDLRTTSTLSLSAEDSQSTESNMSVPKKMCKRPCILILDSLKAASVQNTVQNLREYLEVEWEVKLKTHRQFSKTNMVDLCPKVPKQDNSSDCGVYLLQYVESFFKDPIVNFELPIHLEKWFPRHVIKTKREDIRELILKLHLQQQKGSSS
Sequence of Tumor necrosis factor receptor superfamily member 10B (Homo sapiens) (O14763 whole entry, looked up): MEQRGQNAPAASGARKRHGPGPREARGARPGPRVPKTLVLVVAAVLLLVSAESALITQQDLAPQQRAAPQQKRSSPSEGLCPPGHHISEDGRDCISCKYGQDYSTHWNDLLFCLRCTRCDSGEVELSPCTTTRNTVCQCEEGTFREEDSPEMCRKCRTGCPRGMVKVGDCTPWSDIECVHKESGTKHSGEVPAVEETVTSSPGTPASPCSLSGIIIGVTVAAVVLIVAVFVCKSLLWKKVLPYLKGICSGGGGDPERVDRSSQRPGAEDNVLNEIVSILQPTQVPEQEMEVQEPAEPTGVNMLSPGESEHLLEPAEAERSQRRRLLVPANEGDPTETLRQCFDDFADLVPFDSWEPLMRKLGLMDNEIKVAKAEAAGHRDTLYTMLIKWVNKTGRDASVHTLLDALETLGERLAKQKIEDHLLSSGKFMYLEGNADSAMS
Sequence of Sentrin-specific protease 8 (Homo sapiens) (Q96LD8 whole entry, looked up, the tested form may be a part): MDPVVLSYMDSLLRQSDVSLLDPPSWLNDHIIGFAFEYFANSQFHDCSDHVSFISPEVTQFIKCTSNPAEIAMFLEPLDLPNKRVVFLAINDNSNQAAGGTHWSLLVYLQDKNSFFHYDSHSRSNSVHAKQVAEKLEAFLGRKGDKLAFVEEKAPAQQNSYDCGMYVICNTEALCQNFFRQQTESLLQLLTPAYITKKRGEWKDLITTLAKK
Sequence of Caspase-3 (Homo sapiens) (P42574 28-227 limits assumed): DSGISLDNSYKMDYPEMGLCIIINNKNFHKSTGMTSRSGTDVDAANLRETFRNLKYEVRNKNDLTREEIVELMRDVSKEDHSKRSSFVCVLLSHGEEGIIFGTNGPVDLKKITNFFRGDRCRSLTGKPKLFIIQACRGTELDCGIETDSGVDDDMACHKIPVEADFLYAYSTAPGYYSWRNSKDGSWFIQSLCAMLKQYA
Sequence of Protein Mdm4 (Homo sapiens) + E3 ubiquitin-protein ligase Mdm2 (Homo sapiens) (O15151 whole entry, looked up): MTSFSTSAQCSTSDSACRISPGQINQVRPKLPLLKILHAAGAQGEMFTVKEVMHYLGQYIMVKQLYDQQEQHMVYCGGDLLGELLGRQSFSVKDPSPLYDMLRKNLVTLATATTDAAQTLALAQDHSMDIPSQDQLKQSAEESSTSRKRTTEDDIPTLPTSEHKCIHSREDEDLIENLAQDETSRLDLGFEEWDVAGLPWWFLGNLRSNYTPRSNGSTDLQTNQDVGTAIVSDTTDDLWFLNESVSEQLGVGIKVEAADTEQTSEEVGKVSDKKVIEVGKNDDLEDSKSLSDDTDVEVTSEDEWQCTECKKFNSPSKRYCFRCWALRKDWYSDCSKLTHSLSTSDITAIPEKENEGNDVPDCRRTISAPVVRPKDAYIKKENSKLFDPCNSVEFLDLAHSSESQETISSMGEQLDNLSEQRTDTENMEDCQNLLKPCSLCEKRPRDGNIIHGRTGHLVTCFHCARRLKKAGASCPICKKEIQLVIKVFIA
Sequence of Protein Mdm4 (Homo sapiens) + E3 ubiquitin-protein ligase Mdm2 (Homo sapiens) (Q00987 whole entry, looked up): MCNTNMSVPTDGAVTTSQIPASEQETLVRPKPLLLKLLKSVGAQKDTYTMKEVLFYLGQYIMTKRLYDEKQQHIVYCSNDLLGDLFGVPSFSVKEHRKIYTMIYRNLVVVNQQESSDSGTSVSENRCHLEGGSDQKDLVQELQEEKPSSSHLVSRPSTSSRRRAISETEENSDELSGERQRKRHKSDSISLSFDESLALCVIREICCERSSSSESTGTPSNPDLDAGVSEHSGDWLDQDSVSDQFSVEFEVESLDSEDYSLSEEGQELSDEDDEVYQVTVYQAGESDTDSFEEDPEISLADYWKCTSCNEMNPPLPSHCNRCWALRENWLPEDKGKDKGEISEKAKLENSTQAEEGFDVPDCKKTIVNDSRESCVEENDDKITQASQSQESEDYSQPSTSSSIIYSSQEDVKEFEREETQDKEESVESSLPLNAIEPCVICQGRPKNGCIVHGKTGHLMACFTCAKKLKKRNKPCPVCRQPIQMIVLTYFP
Sequence of PEG-3 (Q6IN02 whole entry, looked up): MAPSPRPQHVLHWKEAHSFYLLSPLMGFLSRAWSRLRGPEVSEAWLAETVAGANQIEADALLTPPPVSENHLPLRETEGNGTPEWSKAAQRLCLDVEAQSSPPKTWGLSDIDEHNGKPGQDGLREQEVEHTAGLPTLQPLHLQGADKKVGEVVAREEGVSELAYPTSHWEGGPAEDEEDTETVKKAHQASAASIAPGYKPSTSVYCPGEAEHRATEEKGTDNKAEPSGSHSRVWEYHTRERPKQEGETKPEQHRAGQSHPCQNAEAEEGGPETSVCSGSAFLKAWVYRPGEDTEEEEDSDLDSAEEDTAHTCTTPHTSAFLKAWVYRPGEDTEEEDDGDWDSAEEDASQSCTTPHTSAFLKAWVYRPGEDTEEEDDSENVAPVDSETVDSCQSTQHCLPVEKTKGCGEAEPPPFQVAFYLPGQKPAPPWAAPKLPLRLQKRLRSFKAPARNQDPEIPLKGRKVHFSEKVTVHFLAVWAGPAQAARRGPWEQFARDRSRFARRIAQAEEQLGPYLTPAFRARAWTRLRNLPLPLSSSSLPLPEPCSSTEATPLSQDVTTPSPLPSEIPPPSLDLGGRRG
Sequence of Prothrombin (Bos taurus) (P00735 whole entry, looked up): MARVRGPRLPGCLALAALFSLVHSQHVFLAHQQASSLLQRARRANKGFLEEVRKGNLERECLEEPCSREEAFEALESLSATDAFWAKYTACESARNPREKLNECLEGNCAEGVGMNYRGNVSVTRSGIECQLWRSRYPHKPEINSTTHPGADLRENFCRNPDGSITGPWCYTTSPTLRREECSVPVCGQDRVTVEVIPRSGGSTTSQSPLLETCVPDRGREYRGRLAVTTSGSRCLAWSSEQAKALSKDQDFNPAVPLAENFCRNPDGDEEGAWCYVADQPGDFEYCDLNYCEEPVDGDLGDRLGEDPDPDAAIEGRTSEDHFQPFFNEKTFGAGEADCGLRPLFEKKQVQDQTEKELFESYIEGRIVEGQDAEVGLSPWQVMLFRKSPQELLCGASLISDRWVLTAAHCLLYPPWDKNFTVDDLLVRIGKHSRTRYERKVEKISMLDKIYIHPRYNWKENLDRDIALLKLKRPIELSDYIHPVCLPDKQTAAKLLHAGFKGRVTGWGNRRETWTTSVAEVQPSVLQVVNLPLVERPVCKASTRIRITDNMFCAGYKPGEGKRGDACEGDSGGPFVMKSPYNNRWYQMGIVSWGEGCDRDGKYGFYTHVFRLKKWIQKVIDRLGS
Sequence of COP9 signalosome complex subunit 5 (Homo sapiens) (Q92905 whole entry, looked up, one chain of several): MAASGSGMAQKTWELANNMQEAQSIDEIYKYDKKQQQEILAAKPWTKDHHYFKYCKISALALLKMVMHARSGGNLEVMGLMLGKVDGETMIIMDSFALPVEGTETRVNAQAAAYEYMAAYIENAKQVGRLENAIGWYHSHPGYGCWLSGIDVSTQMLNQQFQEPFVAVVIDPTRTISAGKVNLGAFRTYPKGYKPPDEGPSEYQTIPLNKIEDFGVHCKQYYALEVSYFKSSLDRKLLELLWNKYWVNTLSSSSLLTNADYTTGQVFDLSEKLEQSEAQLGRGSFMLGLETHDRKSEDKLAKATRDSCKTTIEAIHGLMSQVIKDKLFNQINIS
Sequence of 72 kDa type IV collagenase (Homo sapiens) (P08253 whole entry, looked up): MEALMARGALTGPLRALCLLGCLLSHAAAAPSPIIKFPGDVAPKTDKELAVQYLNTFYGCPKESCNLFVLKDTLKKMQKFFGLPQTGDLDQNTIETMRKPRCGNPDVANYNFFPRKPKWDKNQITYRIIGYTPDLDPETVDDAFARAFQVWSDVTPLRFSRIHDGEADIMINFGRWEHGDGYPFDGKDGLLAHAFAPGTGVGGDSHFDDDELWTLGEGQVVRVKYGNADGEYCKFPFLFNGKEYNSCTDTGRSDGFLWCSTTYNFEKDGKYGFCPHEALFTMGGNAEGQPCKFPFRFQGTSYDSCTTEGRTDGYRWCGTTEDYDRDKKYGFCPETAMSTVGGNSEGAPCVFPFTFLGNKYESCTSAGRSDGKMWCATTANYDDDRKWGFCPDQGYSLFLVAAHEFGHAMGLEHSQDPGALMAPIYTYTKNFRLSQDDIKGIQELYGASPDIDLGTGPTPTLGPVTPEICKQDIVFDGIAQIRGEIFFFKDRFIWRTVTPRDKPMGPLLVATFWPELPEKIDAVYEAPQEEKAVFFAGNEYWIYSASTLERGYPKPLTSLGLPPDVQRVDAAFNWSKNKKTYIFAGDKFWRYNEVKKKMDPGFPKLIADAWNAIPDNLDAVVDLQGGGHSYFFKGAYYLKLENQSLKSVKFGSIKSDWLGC

C/C(=C\C(=O)c1ccccc1)Nc1cccc(O)c1
inhibition [1]: 43.1% (inactive)
inhibition [2]: 47.3% (inactive)
inhibition [3]: 82.2% (active)
inhibition (Caspase-3 (Homo sapiens)): 39.4% (inactive)
inhibition [4]: 66.4% (active)

FC(F)(F)c1ccnc(Oc2ccc(C3=NCCS3)cc2)c1
inhibition [1]: 36.3% (inactive)
inhibition [2]: 42.8% (inactive)
inhibition [3]: 53.1% (active)
inhibition (Caspase-3 (Homo sapiens)): 29.9% (inactive)
inhibition [4]: 17% (inactive)

O=C(Nc1ccc(NC(=O)c2ccco2)c(Cl)c1)c1cccc([N+](=O)[O-])c1
inhibition [1]: 8.7% (inactive)
inhibition [2]: 6.1% (inactive)
inhibition [3]: -6.7% (inactive)
inhibition (Caspase-3 (Homo sapiens)): -0.7% (inactive)
inhibition [4]: -0.2% (inactive)

C/C(=N\Nc1nc2ccccc2[nH]1)c1cccs1
inhibition [1]: 49.6% (inactive)
inhibition [2]: 49.2% (inactive)
inhibition [3]: 81.2% (active)
inhibition (Caspase-3 (Homo sapiens)): 63.1% (active)
inhibition [4]: 61.7% (active)

CCOc1ccc(C(=O)Nc2cccc(SC)c2)cc1
inhibition [1]: -21.9% (inactive)
inhibition [2]: 80.1% (active)
inhibition [3]: 96.7% (active)
inhibition (Caspase-3 (Homo sapiens)): 76.3% (active)
inhibition [4]: 85.8% (active)

COc1ccc(C(=O)COC(=O)c2ccc([N+](=O)[O-])s2)cc1OC
inhibition [1]: 4.2% (inactive)
inhibition [2]: 46.8% (inactive)
inhibition [3]: 7.5% (inactive)
inhibition (Caspase-3 (Homo sapiens)): 14.1% (inactive)
inhibition [4]: 6.4% (inactive)

Cc1cccc(/C=N/NC(=O)CNc2cccc3ccccc23)n1
inhibition [1]: 13.1% (inactive)
inhibition [2]: 12.9% (inactive)
inhibition [3]: 3.9% (inactive)
inhibition (Caspase-3 (Homo sapiens)): -0.3% (inactive)
inhibition [4]: 1.6% (inactive)

N#Cc1c(N2CCCCC2)nc(N)c2c(N)nc(SCC(=O)O)cc12
inhibition [1]: 11.2% (inactive)
inhibition [2]: 72.6% (active)
inhibition [3]: 61.9% (active)
inhibition (Caspase-3 (Homo sapiens)): 0.8% (inactive)
inhibition [4]: -0.2% (inactive)
inhibition [5]: 31.3% (inactive)
activation (fluorescence interference) [6]: 7.18% (inactive)

O=C(/C=C/c1ccc2c(c1)OCCO2)c1ccc(O)cc1
inhibition [1]: 68.6% (active)
inhibition [2]: 59% (active)
inhibition [3]: 72.1% (active)
inhibition (Caspase-3 (Homo sapiens)): 54.3% (active)
inhibition [4]: 86.9% (active)
activity [7]: 41%
activity [8]: 45.6%

COc1cccc(NC(=O)[C@H](Cc2c[nH]c3ccccc23)NC(=O)[C@@H]2Cc3ccccc3CN2)c1
inhibition [9]: 98.2% (active)

C(=N\Nc1ccc2ccccc2n1)/c1ccc2c(c1)OCO2
inhibition [1]: 97.7% (active)
inhibition [2]: 98.3% (active)
inhibition [3]: 102% (active)
inhibition (Caspase-3 (Homo sapiens)): 93.2% (active)
inhibition [4]: 71.3% (active)
activity [7]: 51.5%
activity [8]: 31.6%

COc1cc(/C=C(\C#N)c2nc3ccccc3[nH]2)ccc1O
inhibition [1]: 95.1% (active)
inhibition [2]: 95.1% (active)
inhibition [3]: 101% (active)
inhibition (Caspase-3 (Homo sapiens)): 93.4% (active)
inhibition [4]: 66.5% (active)
inhibition [10]: 78.1% (active)
inhibition [11]: -18.3% (inactive)
inhibition (Prothrombin (Bos taurus)): 62.2% (active)

CC(=C/c1ccccc1)/C=N/NC(=O)c1cc(C)oc1C
inhibition [1]: 14.3% (inactive)
inhibition [2]: 46.8% (inactive)
inhibition [3]: 23.5% (inactive)
inhibition (Caspase-3 (Homo sapiens)): 86.4% (active)
inhibition [4]: -2.7% (inactive)
activity [7]: 58.5%
activity [8]: 63.6%

Cc1ccc2nc(-c3ccc(Br)cc3)cn2c1
inhibition [1]: 7.3% (inactive)
inhibition [2]: 34.4% (inactive)
inhibition [3]: 70% (active)
inhibition (Caspase-3 (Homo sapiens)): 51.5% (active)
inhibition [4]: -8.6% (inactive)
inhibition [12]: 49.5% (active)
inhibition (PEG-3 [13]): 101%
inhibition (PEG-3 [14]): 88.9%
inhibition (Rat fibroblasts (CREF) [15]): 93.6%
inhibition (Rat fibroblasts (CREF) [16]): 85.5%

CC[C@]1(C(=O)OC)[C@H]2C(=O)N(Cc3ccccc3)C(=O)[C@H]2[C@H]2CN=C(SCc3ccc(C#N)cc3)N21
inhibition [9]: 102% (active)

Cc1oc2c(c1C(=O)N1CCOCC1)C(=O)c1ccccc1C2=O
inhibition [1]: 27.7% (inactive)
inhibition [2]: 61% (active)
inhibition [3]: 6% (inactive)
inhibition (Caspase-3 (Homo sapiens)): 87.5% (active)
inhibition [4]: -2.3% (inactive)
inhibition [5]: 52.9% (active)
activation (fluorescence interference) [6]: 8.76% (inactive)
IC50 [17]: > 100 µM (inactive)

O=C(Nc1ccc(Cl)cn1)c1ccc2c(c1)OCCO2
inhibition [1]: -5.1% (inactive)
inhibition [2]: 71.4% (active)
inhibition [3]: 92.9% (active)
inhibition (Caspase-3 (Homo sapiens)): 82.8% (active)
inhibition [4]: 76.4% (active)
activity [7]: 67.6%
activity [8]: 71.8%

CCN1C(=O)c2cccc3c(N)ccc1c23
inhibition [1]: 22% (inactive)
inhibition [2]: 41.5% (inactive)
inhibition [3]: 15.6% (inactive)
inhibition (Caspase-3 (Homo sapiens)): 2.1% (inactive)
inhibition [4]: -6.4% (inactive)
inhibition [5]: 70.1% (active)
activation (fluorescence interference) [6]: 2.39% (inactive)
IC50 [17]: > 100 µM (inactive)

COc1cccc(C(=O)Nc2ccc(N3CCCC3)cc2)c1
inhibition [1]: 95% (active)
inhibition [2]: 99.7% (active)
inhibition [3]: 104% (active)
inhibition (Caspase-3 (Homo sapiens)): 99.5% (active)
inhibition [4]: 86.3% (active)
activity [7]: 46.8%
activity [8]: 54%

From PubChem BioAssay
